Drawing on PubChem BioAssay (Tox21), this text covers Potency and outcome for seven compounds.

Values joined by “and” are separate entries in the source; they are usually repeats but may differ in a detail not shown here. Identical values can stand only once. Records with an inconclusive call do not appear. Some compounds were tested as several samples or in several runs, with calls that do not always agree. Active and inactive are the calls of the source. Unless noted, calls come from the whole dose curve; as a rule, active = well fitted curve in the direction sought with a large enough effect in the repeat runs; inconclusive = weak or mixed curves; inactive = no such curve, though single readings can be large; an effect the other way counts as inactive or inconclusive.

Test [1] is described as follows: qHTS assay to identify small molecule antagonists of the sonic hedgehog signaling (Shh) pathway (AID 1259369; calls by dose curve; note: nearly all actives have a fitted effect of over 45% in size; note: potency is the fitted concentration of half-maximal effect). The gist of the method: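 Gli1 transcriptional reporter (firefly Luc) in NIH/3T3 background, conditioned-medium activated. 24hr exposure, luminescence endpoint.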
For orientation: Quantitative high-throughput screening tests each substance at several concentrations.

Test [2] can be described thus: qHTS assay to identify small molecule agonists of the androgen receptor (AR) signaling pathway in the presence of an antagonist - cell viability counter screen (AID 1259379). Note: nearly all actives have a fitted effect of over 25% in size. Note: potency is the fitted concentration of half-maximal effect. The gist of the method: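 Counter screen for cell viability run in parallel with the AR agonist-mode luciferase assay. MDA-kb2 cells were co-treated with nilutamide (3.0uM final) and compounds, then incubated 16 hr at 37C, and CellTiter-Fluor fluorescence was measured.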

Test [3] can be described thus: qHTS assay to identify small molecule agonists of the estrogen receptor beta (ER-beta) signaling pathway - cell viability counter screen (AID 1259380). Note: nearly all actives have a fitted effect of over 30% in size. Note: potency is the fitted concentration of half-maximal effect. The gist of the method: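 In this qHTS counter screen, HEK293T cells carrying an ER-beta/UAS beta-lactamase reporter, grown in 2% charcoal-stripped FBS, received compound for 16 hr; ATP-based CellTiter-Glo luminescence was then read after 30 min at room temperature.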

Test [4] can be described thus: qHTS assay to identify small molecule antagonists of the estrogen receptor beta (ER-beta) signaling pathway - cell viability counter screen (AID 1259382). Note: nearly all actives have a fitted effect of over 55% in size. Note: potency is the fitted concentration of half-maximal effect. In a few lines:
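HEK293T ER-beta-UAS-bla, 2% charcoal-stripped FBS; compounds + 1nM E2 16 hr 37C; CellTiter-Glo luminescence, 30 min RT.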

The target in test [5] is Estrogen receptor (Homo sapiens) (UniProt P03372). Kind of test: qHTS assay to identify small molecule agonists of the estrogen receptor alpha (ER-alpha) signaling pathway in the presence of an antagonist (AID 1259383; calls by dose curve; note: nearly all actives have a fitted effect of over 15% in size; note: potency is the fitted concentration of half-maximal effect; for activation: top concentration of the series differs between compounds; % is set by controls: 0 for no effect and ±100 for the full control effect). The gist of the method:
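ER-alpha agonism measured under antagonist challenge: 10.0nM ICI-182,780 (final) plus compound, 15 concentrations, 22hr, VM7Luc4E2 ERE-luciferase cells. Read by luminescence.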

Test [6] in a line: qHTS assay to identify small molecule agonists of the estrogen receptor alpha (ER-alpha) signaling pathway in the presence of an antagonist - cell viability counter screen (AID 1259386).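 Note: cells exposed to compounds for 22 h at 37 °C before the viability read; nearly all actives have a fitted effect of over 30% in size.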 Note: potency is the fitted concentration of half-maximal effect. In a few lines:
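Steps: 5-day stripped-FBS culture; seed and incubate 24hr; add ICI-182,780 (10.0nM final); pin 15-point compound titration; incubate 22hr at 37C; add CellTiter-Fluor at 21hr; read fluorescence.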

The target of test [7] is Progesterone receptor (Homo sapiens) (UniProt P06401). As to the kind of experiment: qHTS assay to identify small molecule agonists of the progesterone receptor (PR) signaling pathway (AID 1346784; calls by dose curve; note: % is set by controls: 0 for no effect and ±100 for the full control effect; nearly all actives have a fitted effect of over 30% in size). The gist of the method: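 Agonist mode, quantitative HTS format in a HEK 293T line expressing a UAS-controlled beta-lactamase reporter; 16 hr compound exposure at 37C in 2% charcoal-stripped FBS, then LiveBLAzer B/G FRET fluorescence.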

The target is the same in test [8]. As to the kind of experiment: qHTS assay to identify small molecule antagonists of the progesterone receptor (PR) signaling pathway (AID 1346795; active = well fitted inhibition curve with a large enough effect in the signal ratio in the repeat runs, not every such curve was filed as active; the % refers to the signal ratio; note: potency is the fitted concentration of half-maximal effect). In a few lines:
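HEK293T PR-UAS-bla reporter cells in charcoal-stripped serum (2%) received compound after a 6 hr settling period, followed by R5020 agonist at 1 nM final; 16 hr incubation preceded the FRET substrate step and fluorescence measurement.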

Test [9] is described as follows: qHTS assay to identify small molecule antagonists of the progesterone receptor (PR) signaling pathway - cell viability counter screen (AID 1346798). Note: nearly all actives have a fitted effect of over 50% in size. Note: potency is the fitted concentration of half-maximal effect. The gist of the method:
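Same-well multiplex: after 16 hr at 37C with compound and R5020 stimulation, HEK293T cells carrying a UAS-bla reporter received LiveBLAzer substrate (2 hr RT), then CellTiter-Glo (30 min RT) for luminescent viability.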

A short description of test [10]: qHTS assay to identify small molecule agonists of the progesterone receptor (PR) signaling pathway - cell viability counter screen (AID 1346799; calls by dose curve; note: nearly all actives have a fitted effect of over 45% in size; note: potency is the fitted concentration of half-maximal effect). The gist of the method:
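Counter screen for cytotoxicity: compound-treated PR-UAS-bla HEK293T cells (16 hr, 37C, 5% CO2) were assayed with CellTiter-Glo, luminescence measured after 30 min at room temperature.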

Test [11] in a line: qHTS assay to identify small molecule agonists of the TGF-beta/Smad signaling pathway - cell viability counter screen (AID 1346829). Note: nearly all actives have a fitted effect of over 45% in size. Note: potency is the fitted concentration of half-maximal effect. The gist of the method:
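Luminescence from CellTiter-Glo, read after a 30 min room-temperature incubation, gives cell viability of SBE-bla HEK 293T cells treated 5 hr with compounds at 37 C.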

Test [12] concerns the target Thyrotropin-releasing hormone receptor (Homo sapiens) (UniProt P34981). As to the kind of experiment: qHTS assay to identify small molecule antagonists of the thyrotropin-releasing hormone receptor (TRHR) signaling pathway (AID 1346877; active = well fitted inhibition curve with a large enough effect in the repeat runs, not every such curve was filed as active; note: potency is the fitted concentration of half-maximal effect). In a few lines: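 Human TRHR in HEK293 cells; inhibition of the intracellular calcium rise triggered by 1 nM TRH was followed by fluorescence over 3 min. Compounds were run at 15 concentrations, three replicates each.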

For test [13] the target is unchanged. Kind of test: qHTS assay to identify small molecule agonists of the thyrotropin-releasing hormone receptor (TRHR) signaling pathway (AID 1346891; calls by dose curve;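 note: HEK293 cells expressing TRHR with calcium dye readout; series mostly up to about 58 µM; % is set by controls: 0 for no effect and ±100 for the full control effect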). In a few lines: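 Agonist-mode calcium mobilisation screen: TRHR-transfected HEK293 cells cultured overnight (18 h), dye-loaded for 2 h at 37 °C, exposed to compounds, and monitored by fluorescence for 3 min.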
Test [14] in a line: qHTS assay to identify small molecule agonists or antagonists of the thyroid stimulating hormone receptor (TSHR) signaling pathway - wild type cell line counter screen (AID 1259384; calls by dose curve; note: % is set by controls: 0 for no effect and ±100 for the full control effect). The gist of the method: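 Wild-type Hek293 cells, 800/well, 18 h at 37C, then compound with Ro20-1724 for 30 min RT. cAMP by HTRF (cAMP-d2/anti-cAMP cryptate), 1 h RT, fluorescence read. 15 concentrations, triplicates.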

For test [15], the target named is Thyrotropin receptor (Homo sapiens) (UniProt P16473). Kind of test: qHTS assay to identify small molecule antagonists of the thyroid stimulating hormone receptor (TSHR) signaling pathway (AID 1259385; calls by dose curve; note: nearly all actives have a fitted effect of over 20% in size; note: potency is the fitted concentration of half-maximal effect). In a few lines: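 TSHR-HEK293 cells (800/well) plated 18 h, then compounds with Ro20-1724 and TSH at 1.5 ng/mL final, 30 min at room temperature. cAMP quantified by HTRF (cAMP-d2/anti-cAMP-cryptate, 1 h); 15 concentrations in triplicate.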

The nature of test [16]: qHTS assay to identify small molecule antagonists of the TGF-beta/Smad signaling pathway - cell viability counter screen (AID 1346824). Note: % is set by controls: 0 for no effect and ±100 for the full control effect; nearly all actives have a fitted effect of over 50% in size. In a few lines:
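SBE-bla HEK 293T cells, incubated overnight, then compound plus 0.25 ng/mL TGF-beta1 (stock added) for 5 hr at 37 C. Viability was read in the same wells by CellTiter-Glo luminescence after 30 min at room temperature.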

A short description of test [17]: qHTS assay to identify small molecule agonists of the TGF-beta/Smad signaling pathway (AID 1346859; active = well fitted activation curve with a large enough effect in the signal ratio in the repeat runs, not every such curve was filed as active; the % refers to the signal ratio; note: series mostly up to about 77 µM; % is set by controls: 0 for no effect and ±100 for the full control effect). The gist of the method: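 Smad-responsive beta-lactamase reporter cells (HEK 293T) received compounds from DMSO stocks after overnight attachment, were incubated 5 hr, then treated 2 hr with FRET substrate before dual-emission fluorescence measurement (405 nm excitation).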

The target of test [18] is Estrogen receptor beta (Homo sapiens) (UniProt Q92731). Kind of test: qHTS assay to identify small molecule agonists of the estrogen receptor beta (ER-beta) signaling pathway (AID 1259377; active = well fitted activation curve with a large enough effect in the signal ratio in the repeat runs, not every such curve was filed as active; the % refers to the signal ratio; note: potency is the fitted concentration of half-maximal effect). The gist of the method: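 A UAS-controlled beta-lactamase reporter in ER-beta-UAS-bla HEK293T cells reports receptor activation. Compounds act for 16 hr at 37C in 2% charcoal-stripped serum, and a FRET substrate is read by fluorescence after 2 hours.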
Estrogen receptor beta (Homo sapiens), sequence (Q92731 whole entry, looked up): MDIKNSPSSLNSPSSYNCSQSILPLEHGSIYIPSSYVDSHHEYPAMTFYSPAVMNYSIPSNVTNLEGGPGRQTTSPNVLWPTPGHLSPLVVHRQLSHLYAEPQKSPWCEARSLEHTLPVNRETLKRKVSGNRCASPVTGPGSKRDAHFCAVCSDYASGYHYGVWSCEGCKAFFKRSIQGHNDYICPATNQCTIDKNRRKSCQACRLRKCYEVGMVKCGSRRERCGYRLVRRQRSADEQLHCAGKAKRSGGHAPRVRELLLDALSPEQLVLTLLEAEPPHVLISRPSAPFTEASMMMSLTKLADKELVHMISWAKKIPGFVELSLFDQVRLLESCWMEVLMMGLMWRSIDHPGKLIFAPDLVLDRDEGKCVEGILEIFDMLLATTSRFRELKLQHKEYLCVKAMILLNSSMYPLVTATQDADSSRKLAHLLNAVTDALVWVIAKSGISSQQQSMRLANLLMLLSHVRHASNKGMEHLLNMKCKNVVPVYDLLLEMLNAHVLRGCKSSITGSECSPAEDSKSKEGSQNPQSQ

Estrogen receptor (Homo sapiens), sequence (P03372 whole entry, looked up): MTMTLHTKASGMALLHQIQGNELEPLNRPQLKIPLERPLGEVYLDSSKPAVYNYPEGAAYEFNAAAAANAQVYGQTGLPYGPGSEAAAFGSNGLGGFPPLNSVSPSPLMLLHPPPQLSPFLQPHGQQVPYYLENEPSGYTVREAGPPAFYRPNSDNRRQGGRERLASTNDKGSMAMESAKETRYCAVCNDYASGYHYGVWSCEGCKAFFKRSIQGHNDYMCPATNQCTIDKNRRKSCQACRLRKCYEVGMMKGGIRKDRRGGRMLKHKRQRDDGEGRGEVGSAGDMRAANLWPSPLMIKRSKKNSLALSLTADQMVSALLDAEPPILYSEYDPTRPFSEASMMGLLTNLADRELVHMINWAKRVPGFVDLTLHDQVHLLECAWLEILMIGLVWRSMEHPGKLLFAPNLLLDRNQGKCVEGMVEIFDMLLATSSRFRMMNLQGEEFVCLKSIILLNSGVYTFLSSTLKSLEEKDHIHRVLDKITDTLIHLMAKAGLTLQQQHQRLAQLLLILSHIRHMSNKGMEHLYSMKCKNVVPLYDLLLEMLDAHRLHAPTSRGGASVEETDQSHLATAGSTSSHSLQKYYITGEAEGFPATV
Progesterone receptor (Homo sapiens), sequence (P06401 whole entry, looked up): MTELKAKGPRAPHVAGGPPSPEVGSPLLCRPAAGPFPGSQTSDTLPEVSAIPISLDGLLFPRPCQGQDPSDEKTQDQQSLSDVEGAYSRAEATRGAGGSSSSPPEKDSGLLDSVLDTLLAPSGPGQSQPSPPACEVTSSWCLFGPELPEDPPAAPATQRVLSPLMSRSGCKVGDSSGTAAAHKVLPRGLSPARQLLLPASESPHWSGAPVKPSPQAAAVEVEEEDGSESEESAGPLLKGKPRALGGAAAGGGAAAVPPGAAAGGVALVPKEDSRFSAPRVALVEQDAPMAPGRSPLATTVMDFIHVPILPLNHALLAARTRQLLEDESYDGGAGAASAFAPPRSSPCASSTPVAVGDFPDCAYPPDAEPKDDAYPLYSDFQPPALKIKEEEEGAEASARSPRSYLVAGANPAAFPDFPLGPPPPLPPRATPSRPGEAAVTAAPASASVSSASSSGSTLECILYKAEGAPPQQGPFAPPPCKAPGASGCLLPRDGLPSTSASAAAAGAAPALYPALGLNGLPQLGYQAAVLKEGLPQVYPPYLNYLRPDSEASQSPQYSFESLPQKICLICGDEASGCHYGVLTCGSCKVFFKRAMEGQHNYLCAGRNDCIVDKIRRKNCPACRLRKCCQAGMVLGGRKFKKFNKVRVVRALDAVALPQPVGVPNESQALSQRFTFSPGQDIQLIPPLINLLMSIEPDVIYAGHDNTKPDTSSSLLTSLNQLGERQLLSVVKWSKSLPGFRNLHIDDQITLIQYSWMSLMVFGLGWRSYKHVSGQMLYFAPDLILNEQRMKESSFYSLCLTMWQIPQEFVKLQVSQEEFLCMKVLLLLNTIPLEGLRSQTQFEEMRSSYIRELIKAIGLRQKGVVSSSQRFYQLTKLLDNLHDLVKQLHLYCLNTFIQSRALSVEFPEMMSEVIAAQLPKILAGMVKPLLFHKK
Thyrotropin-releasing hormone receptor (Homo sapiens), sequence (P34981 whole entry, looked up): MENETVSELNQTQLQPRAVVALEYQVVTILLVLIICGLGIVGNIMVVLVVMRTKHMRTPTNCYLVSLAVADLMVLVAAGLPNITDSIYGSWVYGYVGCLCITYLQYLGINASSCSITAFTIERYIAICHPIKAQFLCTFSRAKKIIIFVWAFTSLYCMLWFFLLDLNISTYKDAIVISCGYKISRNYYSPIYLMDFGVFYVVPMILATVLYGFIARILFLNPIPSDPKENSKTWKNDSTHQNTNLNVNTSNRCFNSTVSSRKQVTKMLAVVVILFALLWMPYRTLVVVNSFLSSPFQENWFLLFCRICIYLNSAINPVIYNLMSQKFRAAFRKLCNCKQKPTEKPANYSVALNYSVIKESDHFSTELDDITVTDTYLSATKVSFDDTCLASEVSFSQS
Thyrotropin receptor (Homo sapiens), sequence (P16473 whole entry, looked up): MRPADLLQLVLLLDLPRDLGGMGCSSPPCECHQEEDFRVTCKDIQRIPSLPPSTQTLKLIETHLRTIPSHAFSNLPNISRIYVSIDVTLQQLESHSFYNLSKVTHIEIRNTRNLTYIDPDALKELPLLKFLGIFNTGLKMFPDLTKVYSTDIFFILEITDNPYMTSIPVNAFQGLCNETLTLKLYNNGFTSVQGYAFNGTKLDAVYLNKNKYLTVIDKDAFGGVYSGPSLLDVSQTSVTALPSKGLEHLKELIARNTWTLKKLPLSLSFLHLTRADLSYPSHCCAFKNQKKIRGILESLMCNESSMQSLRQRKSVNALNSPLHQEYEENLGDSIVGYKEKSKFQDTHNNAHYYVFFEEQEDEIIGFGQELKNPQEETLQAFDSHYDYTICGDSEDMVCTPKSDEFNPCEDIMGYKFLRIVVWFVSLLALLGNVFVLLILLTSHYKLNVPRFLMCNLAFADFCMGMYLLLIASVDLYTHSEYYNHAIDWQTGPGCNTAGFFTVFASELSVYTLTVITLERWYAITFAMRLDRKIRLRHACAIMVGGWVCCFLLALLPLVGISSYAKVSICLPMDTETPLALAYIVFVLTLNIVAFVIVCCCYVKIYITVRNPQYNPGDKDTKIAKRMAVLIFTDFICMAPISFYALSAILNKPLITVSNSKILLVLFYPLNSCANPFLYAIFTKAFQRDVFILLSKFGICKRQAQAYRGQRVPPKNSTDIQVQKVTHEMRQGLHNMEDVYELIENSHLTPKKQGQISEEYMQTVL

With `O=C1C(Cl)=C(Cl)C(=O)c2ccccc21`, the Potency in [1] is 1.73 µM (active); in [2], 48.7 µM (active) and 54.5 µM (active); in [3], 27.4 µM (active) and 27.3 µM (active); in [4] it was 19.4 µM (active) and 30.6 µM (active); in test [6], 43.4 µM (active) and 61.1 µM (active); in test [8] it was 48.6 µM (active). For the same compound, the Potency in [9] was 61.3 µM (active) and 61.1 µM (active); in test [10], 61.1 µM (active); in test [11] it was 49.1 µM (active) and 43.6 µM (active); in [12], 21.4 µM (active) and 21.3 µM (active). The Potency result in [5] and in test [7] was “inactive” each time. In test [13], the call was inactive.
In the case of `CCC[CH2][Sn]([Cl])([CH2]CCC)[CH2]CCC`, the Potency in test [1] was 0.307 µM (active); in test [2], 687 nM (active) and 1.54 µM (active); in test [3], 1.22 µM (active) and 1.37 µM (active); in [4], 1.73 µM (active) and 1.93 µM (active); in test [15] it was 12.2 µM (active); in test [6] it was 10.9 µM (active) and 30.6 µM (active). The Potency is 1.73 µM (active) and 3.44 µM (active) in [9]; 1.73 µM (active) and 2.17 µM (active) in test [10]; 1.55 µM (active) and 977 nM (active) in [11]. The Potency result in test [5] and in [14] was “inactive” in each case.
As to `C[N+](C)(C)CC(=O)O`, the Potency result in test [1], in test [2], in test [3], in [4], in [5] and in test [6] was “inactive” throughout. For the same compound, the Potency result in [7], in [8], in [9], in test [10], in test [16] and in test [11] was “inactive” in each case. For the same compound, in [17], the Potency result is “inactive”.
Regarding `CCCCOCC1CO1` (stereo not given), the Potency result in test [1], in test [2], in test [3], in test [4], in test [5] and in [14] was “inactive” throughout. In addition, the Potency result in [15], in test [6], in test [7], in [8], in [9] and in test [10] was “inactive” each time. For the same compound, the Potency result in [16], in test [11], in test [17] and in test [12] was “inactive” throughout.
Regarding `CCCCCCCCCC(CC)c1ccc(S(=O)(=O)O)cc1` (stereo not given), the Potency result in test [1], in test [2], in test [6], in test [16] and in test [11] was “inactive” throughout. Also, the Potency in test [9] is 30.9 µM (active) and 29.8 µM (active) and 27.3 µM (active); in test [10] it was 27 µM (active) [middle of 4 runs].
In the case of `C[C@]12CC[C@H]3[C@@H](CCC4=CC(=O)CC[C@@H]43)[C@@H]1CC[C@@H]2O`, the Potency in test [18] was 540 nM (active) and 4.22 µM (active); in [5], 1.21 µM (active) and 6.68 µM (active). In addition, the Potency result in test [2], in test [3], in [4], in [14], in test [15] and in test [6] was “inactive” in each case. Further, the Potency result in test [8], in test [9], in test [16], in test [11], in [17] and in test [12] was “inactive” throughout.
Turning to `Nc1ccc([N+](=O)[O-])cc1N`, the Potency is 2.43 µM (active) in [1]; 61.1 µM (active) and 30.6 µM (active) in test [2]; 21.7 µM (active) and inactive in test [3]; 48.5 µM (active) and 38.6 µM (active) in test [6]. The Potency entry in test [4], in test [14], in [7], in test [10], in test [16] and in test [11] was “inactive” throughout. Also, in [12], the Potency entry was “inactive”.
